This is a sample that favours compounds with a hit; in the whole collection about 4.8% have one here.
DAX1 inh-1 = DAX1 (NR0B1) inhibition, primary screen; inhibition, % at 6.8 µM; HEK293T StAR-luciferase reporter, SF-1/DAX-1 repression relief; actives 1.1% (n = 370,000);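 active means inhibition above the mean over all tested compounds plus 3 SD, cut at about 3.6% in these data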;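 further: 0% = DAX-1 cells with DMSO and 100% = cells lacking DAX-1 with DMSO; higher inhibition means more luminescence from relief of DAX-1 repression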
SMARCA2 act = SMARCA2 function activation, primary screen; actives 1% (n = 370,000); activation, % at 9.1 µM; MG213 cells, MMTV-luciferase reporter, dexamethasone, overnight; in the data active means activation above about 7.8%;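 further: 0% = vehicle wells and 100% = reference activator wells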
hgDAF-12 ag = activates the H. glycines DAF-12 receptor ligand-binding domain; HEK293 GAL4-hgDAF12 UAS-luciferase reporter, agonist luminescence; normalized to butyrate control; activation, % at 6.8 µM; actives 1.8% (n = 370,000);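 active means activation above a cutoff set at the mean of all screened compounds plus 3 SD, cut at about 10% in these data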;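 further: 0% = DMSO wells and 100% = sodium butyrate wells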
DAX1 inh-2 = inhibitors of human orphan nuclear receptor DAX1 (NR0B1); P51843; HEK293 Gal4-DAX1 luciferase reporter, luminescence; inhibition, % at 6.75 µM; actives 0.99% (n = 340,000); AID 504766;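 active means inhibition above the mean over all tested compounds plus 3 SD, cut at about 4.2% in these data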;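 further: 0% = DAX1-transfected cells with DMSO and 100% = empty-vector control cells with DMSO; inhibition shows as a rise in luminescence from relieved DAX1 repression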
ssDAF-12 act = activates DAF-12 receptor from parasite S. stercoralis. HEK293 ssDAF-12/GRIP1 lit1-tk-luc reporter, luminescence; % of 3 µM dafachronic acid response. activation, % at 6.8 µM. AID 652126. actives 1% (n = 370,000);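 active means activation above the mean over all tested compounds plus 3 SD, cut at about 0.9% in these data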;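 further: 0% = DMSO-only wells and 100% = 3 µM delta7-dafachronic acid wells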
hcDAF12 agonist = H. contortus DAF-12 activation, primary screen; HEK293 hcDAF-12 lit1-tk-luc reporter, luminescence; 0% DMSO, 100% Δ7-dafachronic acid; activation, % at 6.8 µM; actives 1.4% (n = 370,000); AID 652067;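 active means activation above the mean of all tested compounds plus 3 SD, cut at about 5.5% in these data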;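 further: 100% = response to 3 µM Δ7-dafachronic acid high control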
hgDAF12 conf = hgDAF-12 agonism, confirmation assay | shares compounds with hgDAF-12 ag | HEK293 GAL4-hgDAF12 luciferase reporter, agonist mode; percent of butyrate response | activation, % at 6.8 µM | actives 80% (n = 3,300);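 active means mean activation over triplicate wells above the hit cutoff derived from the earlier primary screen, cut at about 11% in these data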;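 further: 0% = DMSO low control and 100% = 2 mM sodium butyrate high control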
LXR ag 2 = LXR-beta agonism as DAF-12 counter-screen; shares compounds with hgDAF-12 ag; HEK293 Gal4-LXR luciferase reporter, 24 h; 3,300 tested, under 10 active; AID 743051; activation, % at 6.8 µM;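 active means mean activation of the triplicate above a set limit carried over from the primary screen, none filed active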
Target sequence (P55055 whole entry, looked up, the tested form may be a part): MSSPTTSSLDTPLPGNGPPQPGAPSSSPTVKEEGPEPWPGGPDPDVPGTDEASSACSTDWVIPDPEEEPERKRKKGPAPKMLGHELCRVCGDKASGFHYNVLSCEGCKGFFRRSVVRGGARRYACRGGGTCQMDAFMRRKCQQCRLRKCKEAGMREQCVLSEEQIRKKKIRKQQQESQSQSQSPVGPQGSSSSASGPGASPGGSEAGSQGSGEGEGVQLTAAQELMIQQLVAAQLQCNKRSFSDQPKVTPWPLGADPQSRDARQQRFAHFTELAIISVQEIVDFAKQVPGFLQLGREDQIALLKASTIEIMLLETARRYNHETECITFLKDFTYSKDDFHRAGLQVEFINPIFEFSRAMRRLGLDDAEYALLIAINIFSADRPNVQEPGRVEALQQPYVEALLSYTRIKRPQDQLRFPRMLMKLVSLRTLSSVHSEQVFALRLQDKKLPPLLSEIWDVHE
* = called active by the depositor; / = no result shown.

SMILES | DAX1 inh-1 | SMARCA2 act | hgDAF-12 ag | DAX1 inh-2 | ssDAF-12 act | hcDAF12 agonist | hgDAF12 conf | LXR ag 2
O=C(c1ccc(-c2ccc(Cl)cc2Cl)o1)N1CCOCC1 | 3 | 1 | 18* | 4.4* | -1 | 0 | 12* | 0
CCc1nc(Nc2ccncc2)c2oc3ccccc3c2n1 | 0 | 7 | 19* | 1 | -1 | 1 | 8 | 0
CCc1ccc(NC(=O)Nc2cccc(OC)c2)cc1 | 2 | 4 | 18* | 1 | -1 | 0 | 15* | 0
CN(C)S(=O)(=O)c1cccc(C(=O)N=C2N=C3C=CC(Cl)=CN3Cc3ccccc32)c1 | 1 | 4 | 16* | 3 | 0 | 5 | 7 | 0
CCCCNC(=O)c1nc(-c2cc3ccccc3[nH]2)oc1-c1cccc(C(F)(F)F)c1 | -1 | 2 | 2 | / | 0 | -1 | / | /
CCN(c1ccc(C)cc1C)S(=O)(=O)c1nnc(NC(=O)C(C)(C)C)s1 | 0 | -1 | 1 | -1 | -2 | -1 | / | /
COc1ccc(/C=C/C(=O)NC(=S)NNC(=O)c2cccs2)cc1 | 1 | 1 | 13* | 3 | -1 | 2 | 8 | 0
Cc1nc(-c2ccccc2)nc(-c2ccccc2)n1 | 0 | -1 | 1 | 0 | -1 | 2 | / | /
NC(=S)N1OC[C@@H]2COc3ccc4ccccc4c3[C@@H]21 | -1 | 3 | 21* | 1 | -1 | 3 | 8 | 0
CCOCCn1c(SCC(=O)OCc2ccccc2)nc2c1c(=O)[nH]c(=O)n2C | 3 | 1 | 13* | 1 | -1 | 4 | -1 | 0
O=C(OCCOc1ccccc1)c1n[nH]c2ccccc12 | 2 | 7 | 15* | 3 | -1 | 1 | 13* | 1
CCCOc1ccc(N2C(=O)CC(N(CCOC34CC5CC(CC(C5)C3)C4)C(C)=O)C2=O)cc1 (stereo not given) | 1 | 2 | -3 | -1 | -2 | -1 | / | /
O=C(NCCc1ccccc1)c1ccc2nc(N3CCOCC3)sc2c1 | 1 | -2 | 14* | 0 | -1 | -2 | 0 | 0
Nc1ccc2nc(CCCO)[nH]c2c1 | 0 | -2 | 1 | 0 | -2 | -1 | / | /
COc1ccc(Oc2cnn(-c3ccccc3)c(=O)c2Br)cc1 | -2 | 4 | 56* | -1 | -1 | -1 | 1 | 0
O=C(N/N=C/c1cc2c(cc1Br)OCO2)c1ccccn1 | 2 | 2 | 6 | / | 0 | 3 | / | /
CCOc1ccc(C(=O)/C=C/c2ccc(SC)cc2)cc1 | -1 | -1 | -3 | 0 | -2 | -1 | / | /
Clc1ncnc2c1oc1ccccc12 | 2 | 2 | 19* | 4 | 1.6* | 6.2* | 16* | 1
COCCCNC(=O)C[C@H]1C[C@@]2(C(=O)OC)C(=C[C@H](C(C)C)O[C@@H]2C2CC2)N(CCC2=CCCCC2)C1=O | 0 | -2 | -1 | / | -1 | -2 | / | /
CNC(=O)COc1ccc(C=O)cc1OC | 0 | 0 | -1 | 0 | 0 | 2 | / | /
CC(C)n1nnnc1SCC(=O)c1ccc2c(c1)OCCO2 | 1 | 5 | 3 | 1 | -1 | 0 | / | /
Cc1nc(N)sc1C(=O)N/N=C/c1ccccc1[N+](=O)[O-] | 2 | 4 | 14* | / | -1 | 2 | 10 | 0
Cc1cccc(C)c1NC(=O)CN(C)C(=O)CC1CC2CCC1C2 (stereo not given) | 1 | -1 | 0 | 1 | -1 | -1 | / | /
OCCCNc1ncnc2c1ncn2[C@H]1CN(C2CCCC2)C[C@@H](CO)O1 | 0 | -1 | -6 | / | -2 | -1 | / | /
O=C(/C=C/c1ccccc1)NCCC1=CCCCC1 | 2 | 6 | 14* | 0 | -1 | -1 | 12* | 1
SMILES | DAX1 inh-1 | SMARCA2 act | hgDAF-12 ag | DAX1 inh-2 | ssDAF-12 act | hcDAF12 agonist | hgDAF12 conf | LXR ag 2
O=C(/C=C/c1ccccc1)C1C(=O)c2ccccc2C1=O | 1 | 4 | 22* | 0 | 1 | 5 | 12* | 0
COc1ccccc1OCCOC(=O)Nc1ccccc1 | -1 | 5 | 0 | 0 | -1 | 3 | / | /
CCOC(=O)COc1ccc(C(C)c2ccc(NC(=O)OC(C)(C)C)cc2)cc1 (stereo not given) | 0 | -5 | 0 | / | -1 | -1 | / | /
C=CCN=Cc1sc2ccc(OCC)cc2c1O | 3 | 8 | 14* | / | 0 | 5.6* | 10 | 0
COc1ccc(/C=N/Nc2ncc(Br)cn2)c(OC)c1 | 2 | 5 | 16* | 3 | 0 | 1 | 15* | 1
O=S1(=O)c2c(cccc2N2CCC[C@H]2CO)O[C@@H]2CCN1C2 | 0 | -1 | -2 | / | -1 | -1 | / | /
Oc1c(C=NCc2ccccc2)sc2ccccc12 | 1 | 2 | 15* | 12* | 0 | 4 | 16* | 0
COCc1nnc(NC(=O)COc2ccc3c(c2)OCO3)s1 | 0 | 1 | 1 | 1 | -1 | 4 | / | /
Cc1ccccc1NC(=O)OC1CCC12CCC(c1ccccc1)CC2 (stereo not given) | -1 | -4 | 2 | / | -1 | -2 | / | /
O=C(O)COn1c(-c2ccccc2)nc2ccc([N+](=O)[O-])cc21 | 3 | 7.8* | 14* | 2 | 1 | 4 | 13* | 1
O=C(Nc1ccc(F)c(Cl)c1)c1nsc(Cl)c1Cl | 2 | 4 | 13* | 4 | 1 | 4 | 16* | 1
COc1ccc(NC(=O)Nc2ccc(F)c(Cl)c2)cc1 | 1 | 1 | 17* | 0 | -1 | 2 | 10 | 0
Cc1ccc(OCc2ccc(Br)cc2)c([N+](=O)[O-])n1 | 4.0* | 7 | 18* | / | 1 | 4 | 14* | 1
CC(C)NC(=O)N(C)C[C@@H]1Oc2cc(Br)ccc2S(=O)(=O)N([C@@H](C)CO)C[C@H]1C | 1 | -2 | 6 | 0 | -1 | -1 | / | /
Cc1cc(C)n(-c2nnc(NC34CC5CC(CC(C5)C3)C4)nn2)n1 | 3 | 3 | 13* | 1 | 1 | 5 | 15* | 1
O=C(COc1ccccc1Br)Nc1ccc2c(c1)OCCCO2 | 2 | 5 | 15* | 4 | 0 | 4 | 14* | 1
CCCCC1Cc2[nH]c(=S)[nH]c(=O)c2C(c2cccc3ccccc23)O1 (stereo not given) | 1 | -5 | -3 | / | -1 | -1 | / | /
